Compounds without any hit were thinned out: in the full panel of roughly 83,000, 20% have a hit.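 Percent growth is the endpoint: 0 to 100 indicates growth inhibition (40 means 60% inhibition), 0 means no net growth, and negative values indicate cell death.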 Unmarked numbers belong to inactive results. Active and inactive are the calls of the source. Rule for the calls: active = growth percent below 10; inactive = the rest.
Assays:
Experiment in all cases: NCI-60 one-dose screen, 48 h (100 = growth as untreated, 0 = no growth, -100 = all killed)
Conditions in all cases: 10 µM unless noted
[1] = system: NCI-H23 lung
[2] = system: NCI-H226 lung
[3] = system: NCI-H322M lung
[4] = system: HOP-62 NSCLC
[5] = system: NCI-H460 lung
[6] = system: HOP-92 NSCLC
[7] = system: NCI-H522 lung
[8] = system: A549/ATCC NSCLC
[9] = system: 786-0 renal
[10] = system: COLO 205 colon
[11] = system: DU-145 prostate
[12] = system: MALME-3M melanoma
[13] = system: MDA-MB-231 breast
[14] = system: RXF 393 renal
[15] = system: SF-268 CNS
[16] = system: SF-295 CNS
[17] = system: SF-539 CNS
[18] = system: UACC-257 melanoma
[19] = system: M14 melanoma

SMILES	growth [1]	growth [2]	growth [3] [%]	growth [4]	growth [5]	growth [6]	growth [7]	growth [8]	growth [9]	growth [10]	growth [11]	growth [12]	growth [13] [%]	growth [14]	growth [15]	growth [16]	growth [17]	growth [18]	growth [19]
COc1ccc(Cc2cnc(NC(=O)c3ccc4c(c3)OCCO4)s2)cc1	18.8%	1.86% (active)	41.3	29.1%	6.33% (active)	57.8%	-2.66% (active)	16.1%	26.6%	-6.28% (active)	14.9%	55.4%	37.1	19.5%	34.8%	10.5%	-1.94% (active)	46.4%	15.6%
COc1cc(/C=C2\COc3ccc(-c4ccccc4)cc3C2=O)cc(OC)c1	70.1%	87.4%	85.9	113%	66.7%	70.3%	39.2%	72%	89.3%	107%	85.8%	101%	95.5	66.1%	82.3%	68.9%	100%	70.9%	91.9%
CCCCN1C=CCN(CCCC)C1	65.4%	82.9%	75	84.1%	50.1%	50.2%	47.7%	66.7%	73.9%	30.4%	71.8%	-22.1% (active)	75.2	113%	58%	55.6%	78.6%	10.8%	46%
CCc1c2c(nc3ccc(OCc4ccc(B(O)O)cc4)cc13)-c1cc3c(c(=O)n1C2)COC(=O)[C@]3(O)CC	-35.8% (active)	-21.4% (active)	15.7	-17% (active)	2.12% (active)	-4.54% (active)	-9.3% (active)	7.22% (active)	-13.7% (active)	13.6%	9.26% (active)	-7.08% (active)	28.8	-45.5% (active)	7.54% (active)	1.47% (active)	-7.49% (active)	-12.2% (active)	1.07% (active)
Cc1ccc(C(=O)/C(=C\c2ccc([N+](=O)[O-])cc2)S(=O)Cc2ccc(F)cc2)cc1 (configuration not stated)	31.6%	41.5%	72.6	21.5%	15%	27.2%	-12% (active)	73.2%	-66.1% (active)	2.86% (active)	18.6%	-3.22% (active)	11	-80% (active)	19.5%	62.5%	15.4%	91.6%	28.2%
O=Cc1ccc(-c2cn3ccnc3c(-c3ccc4ncn(Cc5ccccc5)c4c3)n2)cc1	45.5%	99.5%	88.8	76.2%	62.2%	57%	74.7%	103%	53.3%	126%	75.7%	113%	40.8	75%	72.9%	76.9%	68.5%	122%	77%
Cc1ccc(NS(=O)(=O)c2ccc(-c3cnc(C4CC4)o3)cc2)cc1C(F)(F)F	72.8%	77.9%	88.7	60.7%	55.8%	83.3%	39.9%	55.2%	85.5%	67.5%	87.1%	65.8%	78.8	69.4%	77.5%	43.6%	65.5%	73.7%	48.6%
O=C(/C=C/c1c(-c2ccc(Cl)cc2)nn(-c2ccccc2)c1C(F)(F)F)c1ccc(Cl)cc1	80.8%	101%	93.3	90.9%	82.3%	65.1%	78.9%	81.3%	95.9%	110%	108%	104%	79.5	88.4%	105%	96.5%	102%	104%	90.5%

Source: PubChem BioAssay (NCI)
